Shiga inhibitor = A qHTS for Small Molecule Inhibitors of Shiga Toxin; 9.2% of 290,000 active; inhibition, % at 38.7 µM; AID 2315, 2010; Vero cells, Shiga toxin protein synthesis inhibition reporter; in the data active = inhibition mostly above about 28%, no sharp cut-off; inactive = mostly below about 43%; note: 0% is about no effect
Sm TGR inh = qHTS Assay for the Inhibitors of Schistosoma Mansoni Peroxiredoxins. Potency, µM (doses to about 114 µM), without a hit: at the top dose activity change, negative = inhibition, usual class: inhibitors. purified TGR, DTNB reduction, TNB absorbance 405 nm. AID 485364, 2010. Schistosoma mansoni thioredoxin glutathione reductase (TGR), Q962Y6. 3% of 360,000 active; active = well fitted inhibition curve with a large enough effect; inconclusive = small, poorly fitted or top-dose-only effect; inactive = no such curve, though single readings can be large or run the other way; note: potency is the fitted concentration of half-maximal effect; % is set by controls: 0 for no effect and ±100 for the full control effect; nearly all actives have a fitted effect of over 60% in size
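Kinetic colorimetric format: TGR-catalysed, NADPH-driven DTNB reduction monitored via TNB absorbance. Enzyme dispensed at 20 nM; compound exposure 15 min at room temperature before reaction start.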
CHX counter = Cycloheximide Counterscreen for Small Molecule Inhibitors of Shiga Toxin; max response, %; 12% of 300,000 active; cell reporter, cycloheximide protein synthesis inhibition counterscreen; AID 2314, 2010; in the data active = max response mostly above about 13%, no sharp cut-off; inactive = mostly below about 14%; note: read at 38.3 µM for the half of the compounds with a filed dose; 0% is about no effect
FMDV antiviral = High Throughput Screening for Foot and Mouth Disease Virus Antivirals; FMDV antiviral cell-based qHTS; Potency, µM (top dose mostly 57.9 µM), without a hit: at the highest dose activity change, negative = inhibition, actives largely listed as inhibitors; 1.2% of 410,000 active; calls by dose curve; tested in HEK293T cells; note: read-out not given here; potency is the fitted concentration of half-maximal effect; % is set by controls: 0 for no effect and ±100 for the full control effect; nearly all actives have a fitted effect of over 45% in size
Numbers without * were called inactive; ? = inconclusive; . = no result shown. Hits are enriched below; roughly 12% of the tested compounds scored in any of these assays.

SMILES	Shiga inhibitor	Sm TGR inh	CHX counter	FMDV antiviral
O=C(N/N=C/c1ccccc1O)C1SCCCS1	40.0	1.2%	26.3*	58.2%
CCCN(CCC)C(=O)Cn1c(=O)n(-c2ccc(Cl)c(Cl)c2)c(=O)c2c(C)c(C(=O)N(C)C)sc21	.	0.3%	.	-6.1%
O=C(c1ccc2c(c1)N(Cc1ccc(Cl)cc1)C(=O)c1ccccc1S2=O)N1CCN(c2ccccc2F)CC1 (stereo not given)	.	-1.2%	.	-4.3%
C/C(=N\O)C(=O)C(CN1CCCCC1)CN1CCCCC1	8.7	1.78µM*	-3.0	29.9%
CCN(C(=S)Nc1cccnc1)c1cccc2ccccc12	7.9	?	-0.6	-5.9%
CCN1C(=O)/C(=C/N2CCc3ccccc3C2)SC1=S	31.5	-4.7%	15.7*	0.0%
CCOC(=O)c1cn(-c2ccccc2)nc1-c1cccnc1	50.2*	-1.2%	36.6*	-10.0%
Cc1ccc(CNc2ccc(CNc3ncn[nH]3)cc2)cc1	36.0	-17.1%	15.4*	3.8%
O=C(O)Cn1cc(/C=C2\SC(=O)N(c3ccccc3)C2=O)c2ccccc21	31.6	.	15.8*	2.3%
O=C(NC(=S)Nc1ccc2c(c1)OCO2)c1ccc(Cl)cc1	107.9*	-18.2%	76.4*	111.1%
COc1ccc(N(C(=O)COc2ccc(Br)cc2)S(=O)(=O)c2ccc(C)cc2)cc1	.	-9.3%	.	14.4%
COc1ccc2c(c1)c1c(c(=O)n(-c3ccc(OC)c(OC)c3)c(=O)n1CC(=O)N1CCCC1)n2C	.	-6.5%	.	2.8%
O=C(NNc1ccc([N+](=O)[O-])cc1[N+](=O)[O-])c1ccco1	-13.9	-33.4%	-1.8	20µM*
Cc1ccc(N(CC(=O)Nc2ccc(Cl)cc2)S(=O)(=O)c2cccc3nonc23)cc1	.	2.3%	.	8.8%
N#CCC(=O)N/N=C/c1ccc(OCc2ccccc2)cc1	12.8	18.7%	7.2	29.4%
Cc1nc2cccnc2n1-c1cccc(C(=O)NCCc2ccc(S(N)(=O)=O)cc2)c1	.	0.1%	.	-21.5%
c1cnc2nc(-c3ccc4c(c3)OCO4)cn2c1	37.7*	13.4%	34.7*	45.3%
CCOc1ccc(-n2c(-c3ccccc3)c[n+]3c2CCC3)cc1	-4.7	10.2%	2.3	?
CC1CCCCN1C(=O)c1cc(-c2ccc(Cl)c(Cl)c2)on1 (stereo not given)	76.2	0.6%	28.6*	7.8%
CCOC(=O)C1=C(COC(=O)/C=C/c2ccc(C)o2)NC(=O)NC1C (stereo not given)	.	22.4µM*	.	-21.3%
CCCOc1ccc(C2c3c(oc4ccccc4c3=O)C(=O)N2CCCN2CCOCC2)cc1 (stereo not given)	-8.4	35.5µM*	0.7	.
Cc1ccc(N2C(=O)CC(Sc3nc(C)cc(C)n3)C2=O)cc1 (stereo not given)	-5.1	-46.3%	-2.4	-11.3%
CCn1ncc(Cl)c1C(=O)NC(=S)Nc1ccccc1Br	20.6	28.2µM*	32.8*	-25.8%
CC(=O)Nc1ccc(NC(=O)COC(=O)c2n[nH]c3ccccc23)cc1	-19.9	11.6%	-0.8	0.0%
CN(c1ccc(C(=O)Nc2cccnc2)cc1)S(C)(=O)=O	-1.9	-0.3%	8.7	-3.5%
SMILES	Shiga inhibitor	Sm TGR inh	CHX counter	FMDV antiviral
N#Cc1cnc(Oc2ccc(Cl)cc2)nc1N	26.8	1.1%	18.9*	21.7%
Cc1csc(NC(=O)CCC(=O)c2cccs2)n1	140.6	-30.5%	19.3*	47.4%
C=C1C(=O)O[C@H]2C1CC[C@@](C)(O)C13C=CC(C)(C21)C1(C3)C(=O)O[C@@H]2C3C(C)=CCC3[C@](C)(O)C[C@H](OC(C)=O)C21 (stereo not given in full)	33.9*	-33.0%	12.2*	-24.4%
Oc1ccc2c(c1)C1CCCC1(N1CCOCC1)O2 (stereo not given)	9.9	28.2µM*	9.0	12.2%
CCOc1cc(/C=N/NC(=O)c2cc(C3CC3)[nH]n2)ccc1O	23.6	8.7%	6.0	-8.6%
O=C(N/N=C/c1ccccn1)c1cc(-c2cccc3ccccc23)n[nH]1	-24.4	-7.8%	13.3*	-23.5%
O=C(COC(=O)c1ccc(F)cc1F)NCCNC(=O)COC(=O)c1ccc(F)cc1F	-28.8	6.3%	0.9	-6.6%
Cc1ccc(-c2nnc(-c3ccncc3)n2-c2ccc(C)cc2)cc1	52.7*	-0.9%	20.2*	50.8%
CCC(=O)NCC(c1cccs1)S(=O)(=O)c1ccc(C)cc1 (stereo not given)	3.7	89.1µM*	-3.3	-11.9%
